Shown are actives, neighbours in structure and some others; about 7.3% of the full set was active somewhere.
FMDV inh = High Throughput Screening for Foot and Mouth Disease Virus Antivirals; 410,000 tested, 1.2% active; FMDV antiviral cell-based qHTS; AID 1159524, 2015; Potency, µM (doses to about 57.9 µM), without a hit: at the top dose activity change, negative = inhibition, most hits filed as inhibitors; calls by dose curve; tested in HEK293T cells; further: read-out not given here; potency means the concentration at half of the fitted maximal effect; nearly all actives have a fitted effect of over 45% in size
HCV inhibitor = qHTS Assay for Inhibitors of Hepatitis C Virus (HCV); 340,000 tested, 3.4% active; Potency, µM (doses to about 41.8 µM), without a hit: at the top dose activity change, negative = inhibition, hits mostly inhibitors; Huh7.5.1 HCVcc-Cre infection, luciferase reporter, 44 h; active means well fitted inhibition curve with a large enough effect; inconclusive means small, poorly fitted or top-dose-only effect, or another doubt; inactive means no such curve, though single readings can be large or run the other way; further: potency means the concentration at half of the fitted maximal effect
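1,000 cells/well; 4 h culture; + compound; + HCVcc-Cre (~0.5 moi); 44 h; luciferase substrate, RT 15 min; read 15 sec.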
VACV Venus inh = qHTS for Stage-Specific Inhibitors of Vaccinia Orthopoxvirus: Venus Reporter Primary qHTS. Vaccinia virus Venus reporter expression, fluorescence. Potency, µM (titrated, usually from 36.5 µM), without a hit: top-dose activity change, negative = inhibition, actives largely listed as inhibitors. 330,000 tested, 0.46% active. AID 720580, 2013; calls by dose curve; tested in A549 cells; further: potency means the concentration at half of the fitted maximal effect; nearly all actives have a fitted effect of over 30% in size
HCMV inh = qHTS Assay for inhibitors of the human cytomegalovirus (HCMV); activity change, negative = inhibition, % at 57.5 µM; HFF cells, HCMV-luciferase reporter, 72 h; active compounds read low; AID 1259415, 2018; 410,000 tested, 4.5% active; in the data active means activity change below about -60%; inconclusive means no clear call, values can overlap the other calls; inactive means above about -39%
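Inhibition of viral replication was scored as loss of reporter luminescence in HFFs infected with HCMV-luciferase (MOI 1 PFU/cell) for 72 h; compounds tested at 2 doses, normalized to buffer and Salinomycin controls.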
Vaccinia mCherry = qHTS for Stage-Specific Inhibitors of Vaccinia Orthopoxvirus: mCherry Reporter Primary qHTS; Vaccinia virus mCherry reporter infection, fluorescence; Potency, µM (titrated, usually from 36.5 µM), for inactives: at the top dose activity change, negative = inhibition, actives largely listed as inhibitors; 310,000 tested, 0.63% active; AID 720579, 2013; calls by dose curve; tested in A549 cells; further: potency means the concentration at half of the fitted maximal effect; nearly all actives have a fitted effect of over 35% in size
* hit, by the source's call; i = inactive; ? = inconclusive; / = not tested or not shown; [ ] = dose if it differs, or a comment. On the % scale 0 is the no-effect control and ±100 the full control effect.

SMILES	FMDV inh	HCV inhibitor	VACV Venus inh	HCMV inh	Vaccinia mCherry
CCOC(=O)N1CCN(C(=O)c2ccc3c(c2)NC(=O)/C(=C/c2ccccc2)S3)CC1	11%	?	-14%	?	-22%
Cc1c(C(=O)NCc2cccnc2)sc2nc(-c3ccccc3)cn12	-10%	2%	-24%	35	i
COc1ccc(/C=C/C(=O)CC(O)(c2ccccc2)C(F)(F)F)cc1 (configuration not stated)	35µM*	-12%	-29%	-100*	-26%
COc1ccc2c(c1)CCc1c(C(=O)Nc3c(C)nn(Cc4ccc(Cl)c(Cl)c4)c3C)noc1-2	?	/	-9%[7.34 µM]	-88*	-9%[7.34 µM]
O=[N+]([O-])c1ccc2[nH]c3c(c2c1)CCCC3	-16%	11µM*	/	?	/
Cc1ccccc1-c1nnnn1C1CCS(=O)(=O)C1 (configuration not stated)	-13%	13%	/	-67*	/
O=C(COC(=O)C1(c2ccccc2F)CCCC1)NCc1ccc2c(c1)OCO2	0%	?	-16%	-60*	-26%
CC(O)(c1ccc(F)c(F)c1)c1nc(-c2cccc(C(=O)O)c2)cs1 (configuration not stated)	38%	/	-1%	35	-13%
COc1ccc(S(=O)(=O)N2CCOCC2)cc1NC(=O)c1cccc(Cl)c1	23%	-6%	/	-30	/
COc1ccc2c(c1)c1c(c(=O)n(-c3cccc(C)c3)c(=O)n1CC(=O)NCC1CCCO1)n2C (configuration not stated)	-6%	/	-1%	6	5%
CCOCCc1nn2c(=O)cc(COC(=O)C3CCCCC3)nc2s1	-2%	/	-6%	-3	3%
Cc1nc(SCC(=O)Nc2nnc(C(C)C)s2)n[nH]1	-6%	20%	-8%	-12	-3%
O=S(=O)(NCCC(c1ccc(F)cc1)c1ccco1)c1ccccc1 (configuration not stated)	4.5µM*	?	-24%	?	-29%
Cc1ccc2nc(-c3ccncc3)cc(C(=O)NCc3ccccc3F)c2c1	6%	-21%	/	/	/
COc1ccc(/C=C/c2cc(C(=O)O)c3ccccc3n2)cc1	2.8µM*	13%	-13%	-6	-24%
O=C(CSc1nc2ccsc2c(=O)n1Cc1ccccc1F)NCc1ccccc1Cl	-13%	/	-5%	-91*	2%
COc1cc(C(=O)Nc2nc(-c3cccs3)cs2)cc(OC)c1OC	/	1.8µM*	-29%	41	?
OC(CN1CCOCC1)CN1CCOCC1	-4%	2%	5%	-65*	i
OC[C@@H]1O[C@@H](n2cnc3c(NC4CCCC4)ncnc32)[C@H](O)[C@H]1O	-19%	/	/	/	/
CCC(C)Oc1cc(-c2ccnc(Nc3cccc(Cl)c3)n2)ccn1 (configuration not stated)	-2%	12%	?	-86*	?
CC(c1ccccc1)N1C(=O)C2C3CCC(C3)C2C1=O (configuration not stated)	-24%	5%	-7%	-21	-13%
CC1(C)CC(C)(c2ccc(O)cc2O)N(c2ccc3ccccc3c2)C(=S)N1 (configuration not stated)	-2%	10µM*	?	-15	/
COc1cc(OC)cc(-c2c(-c3ccc(F)cc3)c3cc(-c4cnc(OC)nc4)ccc3n2C)c1	?	?	-23%	-17	i
COc1ccc(CNC(=O)C(C)N(Cc2ccccc2OC)C(=O)c2snc(C(N)=O)c2N)cc1 (configuration not stated)	-12%	10µM*	3%	-7	-9%
Cc1ccccc1N(C(=O)c1snc(C(N)=O)c1N)C(C)C(=O)NC1CCCCC1 (configuration not stated)	-2%	?	-15%	-20	i
